# Screening results deposited in PubChem BioAssay by National Center for Advancing Translational Sciences (NCATS).
# HCMV inh – inhibitors of human cytomegalovirus | HFF cells, HCMV-luciferase reporter, 72 h; hits give low values | activity change, negative = inhibition, % at 57.5 µM | hit rate 4.5% among 410,000 | AID 1259415; in the data active means activity change below about -60%; inconclusive means no clear call, values can overlap the other calls; inactive means above about -39%
#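 Luciferase read-out from HCMV-luciferase-infected HFFs (MOI 1 PFU/cell) 72 h post infection at 37C; compounds added after 16 h cell attachment; activity normalized between buffer-only basal and Salinomycin (10uM) inhibitor controls.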
# Vaccinia Venus – inhibitors of vaccinia virus (Venus reporter); AID 720580; hit rate 0.46% among 330,000; Potency, µM (top dose mostly 36.5 µM), usual class: inhibitors; Vaccinia virus Venus reporter expression, fluorescence; calls by dose curve; tested in A549 cells; further: nearly all actives have a fitted effect of over 30% in size
# FMDV inh – antivirals against foot and mouth disease virus. Potency, µM (doses to about 57.9 µM), hits mostly inhibitors. hit rate 1.2% among 410,000. FMDV antiviral cell-based qHTS; calls by dose curve; tested in HEK293T cells; further: read-out not given here; nearly all actives have a fitted effect of over 45% in size
# VACV mCherry inh – vaccinia inhibition (mCherry reporter) | Potency, µM (top dose mostly 36.5 µM), most hits filed as inhibitors | hit rate 0.63% among 310,000 | Vaccinia virus mCherry reporter infection, fluorescence; calls by dose curve; tested in A549 cells; further: nearly all actives have a fitted effect of over 35% in size
# Marburg entry inh – inhibitors of Marburg virus binding or cell entry; Potency, µM (titrated, usually from 37.8 µM), hits mostly inhibitors; hit rate 1.8% among 300,000; Marburg virus pseudotyped entry inhibition, cell reporter; AID 540276; calls by dose curve; tested in HEK293 cells
# Lassa entry inh – blocks Lassa virus binding to or entry into cells; Potency, µM (highest dose often 37.9 µM), actives largely listed as inhibitors; hit rate 1.2% among 300,000; AID 540256; Lassa virus pseudotype entry inhibition, cell reporter; calls by dose curve; tested in HEK293 cells; further: nearly all actives have a fitted effect of over 50% in size
# A number is an active result; 0 = inactive; ? = inconclusive; - = not tested or not shown; + = active, no number; [ ] = another dose, or the depositor's remark. Hits are enriched below; roughly 6.5% of the tested compounds scored in any of these assays.
SMILES,HCMV inh,Vaccinia Venus,FMDV inh,VACV mCherry inh,Marburg entry inh,Lassa entry inh
CC(=O)Nc1ccc(/C=C/c2nc3ccccc3s2)cc1,-,0,-,0,-,-
COc1ccccc1-c1cn[nH]c1-c1ccc(OCc2ccccc2)cc1O,0,0,?,?,?,0
Nc1ncnc2c1nc(Sc1ccc(Cl)cc1)n2[C@H]1OC2COP(=O)(O)O[C@@H]2C1O (stereo not given in full),-,-,-,-,0,0
O=C(NCC(c1ccc2c(c1)OCO2)N1CCN(c2ccccc2)CC1)C(=O)Nc1cccc(F)c1 (stereo not given),0,0,0,0,-,0
Cc1cc(C)cc(C(=O)NCc2nc(-c3cccc(NC(=O)c4ccccn4)c3)oc2C)c1,-,0,0,0,-,-
O=C(Nc1cccc(Cl)c1)Nc1cc(S(=O)(=O)N2CCOCC2)ccc1N1CCCC1,-80,0,?,0,?,?
Nc1c(C(=O)NC2CC2)sc2nc3c(c(-c4ccco4)c12)CC/C3=C/c1ccco1,-,0,0,0,4.5µM,0
CN(C)S(=O)(=O)c1ccc(NC(=S)NC(=O)Cc2ccccc2)cc1,-63,0,0,0,0,0
CCC(=O)NC(c1cccs1)c1cc([N+](=O)[O-])c2cccnc2c1O (stereo not given),-81,?,0,?,?,?
COc1ccc(OC)c(NC(=O)Cn2c(=O)n(-c3cccc(C)c3)c(=O)c3c2c2cc(C)ccc2n3C)c1,0,0,0,0,?,0
COC(=O)C1=C(c2ccc(OC(F)(F)F)cc2)C[C@@H]2CC[C@H]1N2C(=O)N1CCCC1,?,?,?,0,-,-
CC(C)C(=O)NC(c1ccccc1)c1cc([N+](=O)[O-])c2cccnc2c1O (stereo not given),0,?,0,?,?,?
C[C@H]1Cc2c(COc3ccccc3)nc3c(c2CO1)CN(C(=O)C1CCCCC1)CC3,-,-,-,-,0,-
Fc1ccc(F)c(NC(=S)NCCc2ccccc2)c1,-66,0,0,0,?,?
CCCOc1ccc(C2C(=O)N(C3CCCCCC3)CC(=O)N2C(C)C)cc1OC (stereo not given),0,0,0,0,-,?
COc1cc(=O)n2c(c1C(=O)NCc1ccco1)CCN(C(=O)c1c(F)ccc(F)c1F)CC2,-,0,0,0,-,-
CCCn1c(CN(C)Cc2ccccc2)nc2c1c(=O)n(C)c(=O)n2C,-68,-,7.9µM,-,?,?
O=C(CSc1nnc(-c2ccc(F)cc2)c2ccccc12)Nc1c(F)cccc1F,-83,-,0,-,0,?
COc1ccc(C=C2CS(=O)(=O)CC(=Cc3ccc(OC)cc3)C2=O)cc1,-99,?,13µM,?,-,-
Cc1ccc(-c2c3c(nc4sc(C(N)=O)c(N)c24)CCCC3)o1,0,0,?,0,0,0
CCCCNC(=O)c1nc2cc(C)c(C)cc2nc1-c1cccc(Br)c1,-94,-,-,-,-,-
CCc1ccc2[nH]c(=O)c(CN(Cc3cccs3)Cc3nnnn3Cc3ccccc3)cc2c1,-,0,-,0,-,-
c1ccc(-c2nnc(-c3ccccn3)nc2NC2CCCCC2)cc1,-100,?,0,3.5µM,3.5µM,5µM
O=C(Nc1nc2ccccc2s1)C1CCN(S(=O)(=O)c2cc([N+](=O)[O-])ccc2Cl)CC1,0,-,35µM,-,-,-
COCCn1c(CNC(=O)c2cccc(N(C)C)c2)nc2cccnc21,0,0,0,0,-,0
SMILES,HCMV inh,Vaccinia Venus,FMDV inh,VACV mCherry inh,Marburg entry inh,Lassa entry inh
COc1ccc([N+](=O)[O-])cc1NC(=S)NC(NC(=O)C(c1ccccc1)c1ccccc1)C(Cl)(Cl)Cl (stereo not given),-106,?,?,?,?,?
O=S(=O)(NC1CC(NS(=O)(=O)OCC(Cl)(Cl)Cl)C2CCCCC12)OCC(Cl)(Cl)Cl (stereo not given),-,11µM,?,?,-,-
COc1ccc(-n2ccnc(NCc3ccc(C)cc3)c2=O)cc1OC,0,0,0,0,-,0
Cc1nc2ccc(NC(=O)c3cccc(S(=O)(=O)N4CC(C)OC(C)C4)c3)cc2s1 (stereo not given),0,?,20µM,-,0,?
Cc1cc(Nc2cccc(Cl)c2)nc2ccc(NC(=O)c3cccnc3)cc12,-98,0,?,0,-,0
O=C(c1ccccc1-n1cccn1)N1CCOc2c(cc(-c3ncc(C(F)(F)F)cc3Cl)cc2OCC2CCCO2)C1 (stereo not given),-,0,0,0,-,-
CCCCOCC1CN(CCCC)S(=O)(=O)c2c(Oc3ccc(OC)cc3)cccc2O1 (stereo not given),0,-,-,-,-,?
CCOc1ccc(C(CC(=O)O)NC(=O)c2ccco2)cc1OC (stereo not given),-100,0,0,0[1.46 µM],0,0
CC(=O)c1cccc(NC(=O)c2ccc(-c3ccccc3[N+](=O)[O-])o2)c1,0,0,0,0,4.6µM,?
Nc1nnc(SCC(=O)NNC(=O)c2ccc(Cl)cc2)s1,-73,-,0,-,-,-
O=C(Cc1ccc(NC(=O)C2CCCN(C(=O)c3ccccc3)C2)cc1)Nc1cccc(C(=O)N2CCCCC2)c1 (stereo not given),0,-,-,-,-,-
O=C(NN=Cc1ccccc1Cl)C(=O)Nc1cccc(C(F)(F)F)c1,0,-,-,-,-,-
COc1ccc(CC(=O)Nc2ccc3nc(Nc4cccc(Cl)c4)cc(C)c3c2)cc1,-102,?,0,?,-,?
Cn1ncc(Cl)c1C(=O)Nc1ccncc1,0,-,0,-,0,0
COC(=O)C1=C(c2ccc(OCc3ccccc3)cc2)C[C@@H]2CC[C@H]1N2C(=O)NCc1ccc(OC)c(OC)c1,-61,?,?,?,-,-
C=C(C)CNC(=S)N/N=C/c1ccc(N2CCOCC2)cc1,-78,0,0,0,?,?
COc1ccc(-c2cn[nH]c2-c2ccc(OCc3ccccc3)cc2O)cc1,-71,0,0,?,?,3.5µM
Nc1ccc(Nc2nc(-c3cc4ccccc4oc3=O)cs2)cc1,-60.9,0,0,?,?,?
CCOC(=O)C1=C(C)N=C2S[C@H](C)C(=O)N2[C@@H]1c1ccc(OC(C)=O)c(OC)c1,-,-,-,-,0,-
CCC[C@H](/C=C/C(=O)OC(C)(C)C)NC(=O)C(F)(F)F,0,-,-,-,-,-
COc1ccc(OC)c(CN2CCCC(n3cc(C(=O)N4CCCCC4)nn3)C2)c1 (stereo not given),-,0,0,0,-,-
Cc1ccccc1N1CC(O)(c2cccs2)[N+]2=C1CCCC2 (stereo not given),-60.2,0,0,0,0,0
O=C(c1ccccc1)c1ccc2nc(N3CCN(c4ccc(F)cc4)CC3)c3nncn3c2c1,-66.7,?,0,?,0,?
COc1ccc(-n2c(CCC(=O)O)ccc2-c2ccccc2)c(OC)c1,0,0,0,0,?,?
Cc1cc2c(cc1C)N(C(=O)CCl)CC(=O)N2,-,?,40µM,0,-,-
SMILES,HCMV inh,Vaccinia Venus,FMDV inh,VACV mCherry inh,Marburg entry inh,Lassa entry inh
CCOC(=O)[C@]12CCC=C1N(Cc1cccc3ccccc13)C(=O)[C@H](CC(=O)NCc1ccc(OC)c(OC)c1)C2,-65,?,35µM,0,-,-
O=S1(=O)N[C@H](Cc2ccccc2)COc2cc(Br)ccc21,0,-,-,-,-,?
c1cc2c(cc1CCNC1C3CC4CC(C3)CC1C4)OCO2 (stereo not given),0,-,0,-,?,0
COc1ccc(C(=O)/C(=C\c2ccco2)N2C=CC=CC2=C(C#N)C#N)cc1,-,?,11µM,?,?,?
Cc1cc(Cl)nc2nc(Cl)ccc12,-,0,-,0,-,-
COc1cccc(S(=O)(=O)Nc2ccc3c(c2)[C@@H]2C[C@@H](CC(=O)NCc4ccc(Cl)cc4)O[C@@H](CO)[C@@H]2O3)c1,-78,0,0,0,-,-
COCCNc1nc(-c2cc3ccccc3o2)cs1,0,0,0,0,?,3.98µM
CCCCCCCCCCCCCCCC[N+](C)(C)C,-94,?,?,?,-,-
